According to PubChem BioAssay (EPA / NIEHS):
Results filed as inconclusive are left out. Activity calls are given as the source filed them. Rule for the calls, unless noted: active = hit-call score of the fitted dose curve at least 0.9, where 1 is the maximum; inactive = score below 0.9.

Columns and labels:
[1] = ATG_TAL_CIS: Attagene CIS-FACTORIAL HepG2 Assay for human TAL Basal Promoter (AID 2282966); details: HepG2 Attagene cis-factorial TAL promoter reporter; actives raise or lower the signal;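 note: background control endpoint measuring basal TAL promoter reporter mRNA not a specific factor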
How it was run: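 Fluorescence of labelled reporter cDNA fragments, resolved by capillary electrophoresis, gave the readout. Human HepG2 liver cells carried transiently transfected cis-element reporter units and were treated for 24 hours; activity was fitted bidirectionally against DMSO.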

[2] = ATG_TGFb_CIS: Attagene CIS-FACTORIAL HepG2 Assay for human Transforming Growth Factor (TGF) (AID 2282967); details: HepG2 Attagene CIS TGFb reporter, mRNA transcription; actives raise or lower the signal
How it was run: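 HepG2 cells transiently transfected with cis-promoter-driven multiple reporter units measure endogenous TF activity; reporter mRNA quantified at 24 h by RT-PCR, FAM labeling, HpaI digestion and capillary electrophoresis. Bidirectional fit vs DMSO.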

[3] = ATG_VDRE_CIS: Attagene CIS-FACTORIAL HepG2 Assay for human Vitamin D Receptor Element (VDRE) (AID 2282968); details: HepG2 VDRE cis-reporter transcription, actives raise or lower the signal
How it was run: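 In transiently transfected HepG2 liver cells, gain or loss of reporter mRNA after 24 h exposure is scored relative to DMSO, using fluorescence detection by capillary electrophoresis of RT-PCR products.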

[4] = molecular target: Nuclear receptor subfamily 1 group I member 3 (Homo sapiens) (UniProt Q14994); assay: ATG_CAR_TRANS: Attagene TRANS-FACTORIAL HepG2 Assay for human Constitutive Androstane Receptor (CAR) (AID 2282969; active = hit-call score of the fitted dose curve at least 0.9, where 1 is the maximum;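 note: activators raise reporter mRNA above DMSO so AC50 marks induction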); details: HepG2 Attagene TRANS-FACTORIAL CAR reporter
Sequence of Nuclear receptor subfamily 1 group I member 3 (Homo sapiens) (Q14994 whole entry, looked up, the tested form may be a part): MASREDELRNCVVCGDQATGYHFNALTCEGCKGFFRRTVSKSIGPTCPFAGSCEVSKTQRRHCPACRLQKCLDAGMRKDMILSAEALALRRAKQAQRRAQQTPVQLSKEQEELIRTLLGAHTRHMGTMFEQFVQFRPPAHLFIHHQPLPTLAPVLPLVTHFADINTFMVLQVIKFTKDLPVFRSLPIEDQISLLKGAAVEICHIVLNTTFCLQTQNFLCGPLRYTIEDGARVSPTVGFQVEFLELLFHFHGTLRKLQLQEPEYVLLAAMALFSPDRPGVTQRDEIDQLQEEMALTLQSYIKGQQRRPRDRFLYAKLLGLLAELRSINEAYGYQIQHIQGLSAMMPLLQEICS
How it was run: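 Readout is reporter mRNA induction, quantified by fluorescent primer extension and capillary electrophoresis after RT-PCR. Cells were HepG2 transiently carrying chimeric NR-Gal4 constructs with GAL4-UAS reporters, treated for 24 h; activity scored upward from DMSO.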

[5] = molecular target: Estrogen receptor (Homo sapiens) (UniProt P03372); assay: ATG_ERa_TRANS: Attagene TRANS-FACTORIAL HepG2 Assay for human Estrogen Receptor alpha (ERa) (AID 2282970; active = hit-call score of the fitted dose curve at least 0.9, where 1 is the maximum); details: HepG2 Attagene TRANS ERa GAL4 reporter, mRNA
Sequence of Estrogen receptor (Homo sapiens) (P03372 whole entry, looked up, the tested form may be a part): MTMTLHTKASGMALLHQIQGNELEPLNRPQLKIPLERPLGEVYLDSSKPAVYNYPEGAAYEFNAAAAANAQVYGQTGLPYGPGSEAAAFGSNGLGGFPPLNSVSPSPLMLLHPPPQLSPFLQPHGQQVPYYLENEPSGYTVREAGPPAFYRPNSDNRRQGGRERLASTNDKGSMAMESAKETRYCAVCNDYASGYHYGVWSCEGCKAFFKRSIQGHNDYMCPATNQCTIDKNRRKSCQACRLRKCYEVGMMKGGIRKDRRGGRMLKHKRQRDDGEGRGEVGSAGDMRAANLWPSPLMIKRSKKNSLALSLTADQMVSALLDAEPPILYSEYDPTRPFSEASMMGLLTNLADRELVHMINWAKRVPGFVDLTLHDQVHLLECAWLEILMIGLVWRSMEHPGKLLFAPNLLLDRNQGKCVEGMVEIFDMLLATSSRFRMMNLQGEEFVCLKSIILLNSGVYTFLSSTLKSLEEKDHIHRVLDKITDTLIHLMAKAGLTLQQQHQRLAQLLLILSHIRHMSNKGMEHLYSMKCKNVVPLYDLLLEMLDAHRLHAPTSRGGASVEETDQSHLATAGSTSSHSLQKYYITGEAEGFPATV
How it was run: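 Human liver HepG2, transient transfection of multiple GAL4-UAS reporter units; TRANS format (exogenous NR-Gal4 chimera). 24 h dosing. Readout: reporter mRNA, RT-PCR, 6-FAM primer extension, HpaI digest, capillary electrophoresis. Positive direction vs DMSO.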

[6] = molecular target: X-box-binding protein 1 (Homo sapiens) (UniProt P17861); assay: ATG_Xbp1_CIS: Attagene CIS-FACTORIAL HepG2 Assay for human X-box Binding Protein 1 (XBP1) (AID 2282972); details: HepG2 XBP1 cis-element reporter, Attagene multiplex; actives raise or lower the signal
Sequence of X-box-binding protein 1 (Homo sapiens) (P17861 whole entry, looked up): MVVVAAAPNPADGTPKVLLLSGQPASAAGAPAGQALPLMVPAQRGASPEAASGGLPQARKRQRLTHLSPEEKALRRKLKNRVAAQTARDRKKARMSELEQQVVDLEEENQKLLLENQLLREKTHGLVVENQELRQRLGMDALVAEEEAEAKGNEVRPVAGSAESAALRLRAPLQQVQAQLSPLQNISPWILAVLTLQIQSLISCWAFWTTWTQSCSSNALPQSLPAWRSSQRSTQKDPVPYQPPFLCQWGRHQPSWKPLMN
How it was run: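 HepG2 cells transiently transfected with cis-regulated multiple reporter transcription units; endogenous transcription factor activity measured 24 hours after chemical dosing. Reporter mRNA quantified by RT-PCR, 6-FAM primer extension, HpaI digestion and capillary electrophoresis; bidirectional fitting versus DMSO.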

[7] = ATG_M_19_TRANS: Attagene TRANS-FACTORIAL HepG2 Assay for M19 Transcription Factor (Internal Marker) (AID 2282974; active = hit-call score of the fitted dose curve at least 0.9, where 1 is the maximum); details: HepG2 Attagene TRANS-FACTORIAL M19 internal marker reporter
How it was run: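 HepG2 transiently transfected with GAL4-UAS multiplex reporter constructs, exposed 24 h; reporter RNA quantified by RT-PCR, 6-FAM labeling, HpaI digestion and capillary electrophoresis; internal background marker fitted upward versus DMSO.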

[8] = ATG_Hpa5_TRANS: Attagene TRANS-FACTORIAL HepG2 Assay for human GAL4-Hpa5 Hepatocyte Transcription Factor Basal Promoter (AID 2282975; active = hit-call score of the fitted dose curve at least 0.9, where 1 is the maximum;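 note: hits are increases in reporter mRNA over DMSO baseline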); details: HepG2 Attagene GAL4-Hpa5 transcription reporter
How it was run: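 Basal-promoter GAL4 background control within the HepG2 trans-factorial panel of transiently transfected reporter units. Reporter mRNA is measured 24 h after dosing by RT-PCR and capillary electrophoresis, fitted for gain of signal versus DMSO.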

[9] = molecular target: Steroid hormone receptor ERR1 (Homo sapiens) (UniProt P11474); assay: ATG_ERRa_TRANS: Attagene TRANS-FACTORIAL HepG2 Assay for human Estrogen-Related Receptor alpha (ERRa) (AID 2282971; active = hit-call score of the fitted dose curve at least 0.9, where 1 is the maximum); details: HepG2 Attagene TRANS reporter, ERRa transactivation
Sequence of Steroid hormone receptor ERR1 (Homo sapiens) (P11474 whole entry, looked up, the tested form may be a part): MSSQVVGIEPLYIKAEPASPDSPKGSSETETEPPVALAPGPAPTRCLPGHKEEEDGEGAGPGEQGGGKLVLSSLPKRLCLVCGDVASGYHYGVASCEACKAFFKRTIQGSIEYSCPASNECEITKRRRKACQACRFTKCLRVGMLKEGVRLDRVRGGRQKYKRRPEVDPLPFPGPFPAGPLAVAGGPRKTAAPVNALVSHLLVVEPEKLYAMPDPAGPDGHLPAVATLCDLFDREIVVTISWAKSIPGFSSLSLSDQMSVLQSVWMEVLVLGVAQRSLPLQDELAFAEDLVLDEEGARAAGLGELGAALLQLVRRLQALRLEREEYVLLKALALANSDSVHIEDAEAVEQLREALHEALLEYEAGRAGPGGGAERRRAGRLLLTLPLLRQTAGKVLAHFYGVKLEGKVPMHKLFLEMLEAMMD
How it was run: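 Reporter transcript induction was quantified by RT-PCR and capillary electrophoresis of FAM-labelled, HpaI-cut products after 24 h treatment of HepG2 cells carrying transiently transfected GAL4-UAS reporter units and an exogenous ERRa-Gal4 fusion; activity scored as increase over DMSO.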

[10] = molecular target: Androgen receptor (Homo sapiens) (UniProt P10275); assay: ATG_AR_TRANS: Attagene TRANS-FACTORIAL HepG2 Assay for human Androgen Receptor (AR) (AID 2282973; active = hit-call score of the fitted dose curve at least 0.9, where 1 is the maximum); details: HepG2 Attagene TRANS-FACTORIAL AR reporter transcription
Sequence of Androgen receptor (Homo sapiens) (P10275 whole entry, looked up, the tested form may be a part): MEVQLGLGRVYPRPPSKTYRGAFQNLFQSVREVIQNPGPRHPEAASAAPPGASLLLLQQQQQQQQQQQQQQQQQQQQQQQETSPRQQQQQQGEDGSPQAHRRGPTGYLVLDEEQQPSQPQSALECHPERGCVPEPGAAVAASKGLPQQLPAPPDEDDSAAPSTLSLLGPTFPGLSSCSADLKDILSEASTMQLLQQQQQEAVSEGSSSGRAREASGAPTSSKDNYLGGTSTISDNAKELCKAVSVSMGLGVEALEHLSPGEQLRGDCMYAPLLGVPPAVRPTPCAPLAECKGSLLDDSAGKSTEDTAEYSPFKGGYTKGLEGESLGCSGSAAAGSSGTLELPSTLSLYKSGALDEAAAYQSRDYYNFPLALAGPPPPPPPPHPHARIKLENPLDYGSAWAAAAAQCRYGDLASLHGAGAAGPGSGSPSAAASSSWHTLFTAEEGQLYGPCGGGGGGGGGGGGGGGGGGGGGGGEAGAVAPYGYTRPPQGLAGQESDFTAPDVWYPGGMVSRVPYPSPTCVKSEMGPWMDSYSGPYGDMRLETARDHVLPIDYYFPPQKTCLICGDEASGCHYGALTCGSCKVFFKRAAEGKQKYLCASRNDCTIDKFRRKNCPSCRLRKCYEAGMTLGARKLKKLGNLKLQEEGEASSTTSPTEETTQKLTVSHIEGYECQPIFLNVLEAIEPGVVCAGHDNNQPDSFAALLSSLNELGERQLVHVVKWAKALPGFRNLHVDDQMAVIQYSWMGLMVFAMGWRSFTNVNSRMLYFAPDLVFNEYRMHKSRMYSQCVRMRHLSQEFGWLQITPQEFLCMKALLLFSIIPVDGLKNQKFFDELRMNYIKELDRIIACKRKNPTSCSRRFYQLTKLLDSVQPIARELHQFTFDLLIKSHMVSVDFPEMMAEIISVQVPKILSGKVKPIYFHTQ
How it was run: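 Steps: transfect HepG2 with multiple GAL4-UAS reporter transcription units (TRANS format, exogenous NR-Gal4 protein); dose 24 h; isolate RNA, reverse-transcribe, PCR-amplify, FAM-label, HpaI-digest; resolve by capillary electrophoresis. Positive direction vs DMSO.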

| SMILES | outcome [1] | outcome [2] | AC50 [3] | outcome [4] | AC50 [5] | AC50 [6] | outcome [7] | outcome [8] | outcome [5] | outcome [9] | outcome [6] | outcome [3] | outcome [10] |
| --- | --- | --- | --- | --- | --- | --- | --- | --- | --- | --- | --- | --- | --- |
| CCN(CC)c1nc(C)cc(OP(=S)(OC)OC)n1 | inactive | inactive | 25.4 µM (active) | inactive | 15.5 µM (active) | 50 µM (active) | inactive | inactive |  |  |  |  |  |
| Cc1cc(C)nc(Nc2ccccc2)n1 | inactive | inactive | 14.9 µM (active) | inactive |  |  |  | inactive | inactive | inactive | inactive |  |  |
| CCOc1nc(C(Cl)(Cl)Cl)ns1 | inactive | inactive |  | inactive |  |  | inactive |  | inactive | inactive | inactive | inactive |  |
| N#Cc1c(Cl)cccc1Cl | inactive | inactive |  | inactive |  |  | inactive | inactive | inactive |  | inactive |  |  |
| CS(=O)(=O)c1cc(C(F)(F)F)ccc1C(=O)c1cnoc1C1CC1 | inactive | inactive |  | inactive |  |  | inactive | inactive |  | inactive | inactive | inactive |  |
| CC(C)NC(=O)N1CC(=O)N(c2cc(Cl)cc(Cl)c2)C1=O | inactive | inactive |  |  |  |  | inactive | inactive |  | inactive | inactive |  |  |
| Clc1nc(Cl)nc(Nc2ccccc2Cl)n1 | inactive | inactive |  |  |  |  | inactive |  |  |  | inactive | inactive |  |
| CCN(CC)C(=O)C(C)Oc1cccc2ccccc12 (configuration not stated) | inactive | inactive |  | inactive | 29.8 µM (active) |  | inactive | inactive |  |  | inactive |  |  |
| COP(=O)(OC)O/C(C)=C/C(=O)N(C)C | inactive | inactive |  |  |  |  |  | inactive | inactive |  | inactive | inactive |  |
| N#CN=C1SCCN1Cc1ccc(Cl)nc1 | inactive | inactive |  |  |  |  | inactive | inactive | inactive | inactive | inactive |  |  |
| CNC(=O)N(C)c1nnc(C(C)(C)C)s1 | inactive | inactive |  |  |  |  |  | inactive | inactive |  | inactive | inactive |  |
| CCCCC(C#N)(Cn1cncn1)c1ccc(Cl)cc1 (configuration not stated) | inactive | inactive |  | inactive |  |  |  | inactive | inactive | inactive | inactive |  |  |
| COCC(C)N(C(=O)CCl)c1c(C)csc1C (configuration not stated) | inactive | inactive | 1.84 µM (active) |  |  |  |  |  | inactive |  | inactive |  |  |
| CN=C=S | inactive | inactive | 50 µM (active) |  |  |  |  | inactive | inactive |  | inactive |  |  |
| Clc1cccc(C(Cl)(Cl)Cl)n1 | inactive | inactive |  |  |  |  | inactive | inactive | inactive |  | inactive |  | inactive |
| Cn1c(-c2ccccc2)cc(-c2ccccc2)[n+]1C | inactive | inactive |  |  |  |  | inactive |  | inactive | inactive | inactive | inactive |  |
| COC(=O)N(C(=O)N1CO[C@@]2(C(=O)OC)Cc3cc(Cl)ccc3C2=N1)c1ccc(OC(F)(F)F)cc1 | inactive | inactive | 2.98 µM (active) |  |  |  | inactive |  | inactive | inactive | inactive |  |  |
| N#Cc1c[nH]cc1-c1cccc2c1OC(F)(F)O2 | inactive | inactive | 17.5 µM (active) |  | 2.84 µM (active) | 4.63 µM (active) | inactive | inactive |  | inactive |  |  |  |
| OC(c1ccc(Cl)cc1)(c1ccc(Cl)cc1)C(Cl)(Cl)Cl | inactive | inactive |  |  |  |  |  |  | inactive | inactive | inactive | inactive |  |
| Cc1ccc(N=CN(C)C=Nc2ccc(C)cc2C)c(C)c1 | inactive | inactive |  | inactive |  |  |  |  |  |  | inactive | inactive |  |

| SMILES | outcome [1] | outcome [2] | AC50 [3] | outcome [4] | AC50 [5] | AC50 [6] | outcome [7] | outcome [8] | outcome [5] | outcome [9] | outcome [6] | outcome [3] | outcome [10] |
| --- | --- | --- | --- | --- | --- | --- | --- | --- | --- | --- | --- | --- | --- |
| Cc1cnc(C2=NC(C)(C(C)C)C(=O)N2)c(C(=O)O)c1 (configuration not stated) | inactive | inactive | 50 µM (active) |  |  |  | inactive |  | inactive |  | inactive |  |  |
| COCc1cnc(C2=NC(C)(C(C)C)C(=O)N2)c(C(=O)O)c1 (configuration not stated) | inactive | inactive |  | inactive |  |  |  | inactive |  |  | inactive | inactive | inactive |
| Nc1c(Cl)c(F)nc(OCC(=O)O)c1Cl | inactive | inactive |  |  |  |  |  |  | inactive | inactive | inactive | inactive | inactive |
| COc1cc(Cl)c(OC)cc1Cl | inactive | inactive |  |  |  |  | inactive | inactive | inactive | inactive | inactive | inactive |  |
| COc1ccc(-c2ccccc2)cc1NNC(=O)OC(C)C | inactive | inactive | 7.63 µM (active) |  |  | 50 µM (active) |  |  | inactive |  |  |  | inactive |
| Cc1nc(N(C)C)nc(OC(=O)N(C)C)c1C | inactive | inactive |  |  |  |  | inactive | inactive | inactive |  | inactive | inactive |  |
| C=CCOC(=O)C(C)(C)OC(=O)c1cc(-n2c(=O)cc(C(F)(F)F)n(C)c2=O)ccc1Cl | inactive | inactive |  |  |  |  | inactive |  |  |  | inactive | inactive |  |
| CC(C)Oc1cccc(NC(=O)c2ccccc2C(F)(F)F)c1 | inactive | inactive | 17.6 µM (active) |  |  |  | inactive | inactive | inactive | inactive | inactive |  |  |
| COC(=O)NC(=S)Nc1ccccc1NC(=S)NC(=O)OC | inactive | inactive | 50 µM (active) |  |  |  |  | inactive | inactive |  | inactive |  |  |
| O=P(O)(O)CCCl | inactive | inactive |  |  |  |  |  |  | inactive |  | inactive | inactive |  |
| COP(=S)(OC)SCn1nnc2ccccc2c1=O | inactive | inactive | 10.3 µM (active) |  | 45.4 µM (active) | 18.7 µM (active) | inactive | inactive |  |  |  |  |  |
| CCOC(=O)C(C)OC(=O)c1cc(Oc2ccc(C(F)(F)F)cc2Cl)ccc1[N+](=O)[O-] (configuration not stated) | inactive | inactive |  | inactive | 50 µM (active) |  |  | inactive |  |  | inactive |  |  |
| CCOP(=O)(OCC)Oc1nc(Cl)c(Cl)cc1Cl | inactive | inactive | 39.2 µM (active) |  | 50 µM (active) |  | inactive | inactive |  |  | inactive |  | inactive |
| CS(=O)(=O)c1ccc(C(=O)C2C(=O)CCCC2=O)c([N+](=O)[O-])c1 | inactive | inactive |  |  |  |  |  | inactive |  |  | inactive | inactive |  |
| Nc1c(Cl)c(Cl)nc(C(=O)O)c1Cl | inactive | inactive |  |  |  |  | inactive | inactive | inactive |  | inactive |  |  |
| CCOc1nc(F)cc2nc(S(=O)(=O)Nc3c(Cl)cccc3Cl)nn12 | inactive | inactive |  | inactive |  |  | inactive | inactive |  |  | inactive | inactive |  |
| CC(C)N1C(=O)c2ccccc2NS1(=O)=O | inactive | inactive | 14.9 µM (active) |  |  |  |  | inactive | inactive | inactive | inactive |  |  |
| CO/N=C(/C1=NOCCO1)c1ccccc1Oc1ncnc(Oc2ccccc2Cl)c1F | inactive | inactive |  | inactive |  | 0.574 µM (active) | inactive |  | inactive |  |  |  |  |
| CCOP(=S)(OCC)Oc1nc(Cl)n(C(C)C)n1 | inactive | inactive | 5.61 µM (active) |  | 29.9 µM (active) |  |  | inactive |  |  | inactive |  |  |
